TROY signal inh: TROY signaling inhibition | Q293 LMP1-TROYcd NF-kB luciferase reporter, 4 h | inhibition, % at 10 µM | 360,000 tested, 0.98% active | AID 1347056;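 active = compounds whose plate-normalised and pattern-corrected inhibition of the luciferase reporter signal at the single screening dose is 50% or more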
KKLEB cytotox: CF airway cell cytotoxicity counter-screen; KKLEB CF airway cells viability, ATPlite luminescence, overnight; active compounds read low; cells stimulated with P. aeruginosa culture filtrate; activity change (cytotoxicity), % at 5 µM; 360,000 tested, 0.36% active; AID 602141;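 active = corrected activity change at or below -50% at 5 µM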
CF NFkB block: blocks PAF-induced NF-kB reporter in cystic fibrosis cells. KKLEB NF-kB-GFP reporter, GFP fluorescence overnight. inhibition, % at 5 µM. 360,000 tested, 0.86% active. AID 588850;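 active = at least 50% inhibition at 5 µM, scaled per plate between neutral and stimulator controls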;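 also: PAF is a Pseudomonas aeruginosa culture filtrate used as stimulus; plate controls were PAF-stimulated DMSO wells for no effect and unstimulated DMSO wells for full effect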
LGR2 antag: blocks bursicon-induced cAMP signaling via Drosophila LGR2. inhibition, % at 9.99 µM. AID 720647. 380,000 tested, 0.35% active. HEK293 LGR2, CRE-luciferase, bursicon-stimulated, 4 h;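 active = drop in luminescence signal, shown as inhibition above about 50% in the replicate tests, limit read from the data, passing the limit was not always enough; inconclusive = probably only some replicates passing the limit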;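 also: agonist challenge used bursicon conditioned medium at about half maximal strength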
TWEAK Fn14 block: blocks TWEAK-Fn14 interaction in a reporter cell assay; TWEAK-stimulated Fn14 reporter cells, luciferase luminescence, 8 h; AID 1159606; inhibition, % at 10 µM; 360,000 tested, 2% active; in the data active = inhibition above about 50%
EWS-Fli block: inhibitors of EWS/Fli oncoprotein transcriptional activity; A673 NR0B1-luciferase reporter, viability-normalised; inhibition, % at 12.6 µM; 350,000 tested, 0.67% active;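 active = mean inhibition of at least 50% after viability correction, with every replicate also passing that limit; inconclusive = mean reaches 50% but only one of two replicates passes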;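 also: firefly luciferase signal divided by Alamar Blue viability fluorescence both relative to DMSO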
* marks the source's active call; other numbers are inactive results; ? = inconclusive; . = no result shown. An excerpt weighted towards active compounds, which were near 2.6% of everything screened.

SMILES	TROY signal inh	KKLEB cytotox	CF NFkB block	LGR2 antag	TWEAK Fn14 block	EWS-Fli block
C=CCN=C1NC(c2ccc(F)cc2)C(C(=O)OC)=C(C)N1C (stereo unspecified)	.	.	.	20	.	-3
COc1ccc(/C=N/NC(=O)c2cc(-c3ccc4c(c3)OCO4)n[nH]2)cc1OC	-28	-14	24	-15	52*	39
CCN1CCN(c2nc(S(=O)(=O)c3ccc(C)cc3)c(Cl)s2)CC1	51*	-2	15	-5	0	6
CC(NC1CCCC1)c1ccccc1 (stereo unspecified)	76*	5	-20	.	16	10
CO[C@H]1CN(C)C(=O)c2ccc(NS(=O)(=O)c3ccccc3)cc2OC[C@@H](C)NC[C@@H]1C	.	.	.	14	.	0
CC(=O)NC(NC(=S)Nc1ccc(S(N)(=O)=O)cc1)C(Cl)(Cl)Cl (stereo unspecified)	5	16	-9	-7	-13	3
CC(C)N=c1scc(-c2cccs2)n1/N=C/c1ccc(O)c(O)c1O	14	-2	-23	-37	54*	.
O=C(O)C[C@@H]1C=C[C@H](NC(=O)CCN2CCCCC2)[C@@H](CO)O1	.	.	.	28	.	-1
CN(C)/N=C/C=C1\CCC/C(=C\c2ccc(F)c(F)c2)C1=O	-13	-2	-12	25	87*	-39
CCOc1ccccc1CNC(=O)C1CCN(c2nnc(C)c3c(C)n(-c4ccc(C)cc4)nc23)CC1	-28	-21	-48	16	-13	59*
C/C=C/c1ccc([C@H]2[C@@H](CO)N(C(=O)C3CCCC3)[C@H]2CNCC)cc1	.	.	.	-6	.	3
CC(C)NC(=O)N(C)C[C@H]1Oc2cc(-c3ccncc3)ccc2S(=O)(=O)N([C@@H](C)CO)C[C@@H]1C	.	.	.	6	.	1
CC(=O)Nc1ccc(OCC(O)Cn2c3ccccc3c3ccccc32)c(C)c1 (stereo unspecified)	42	-16	33	28	58*	.
CCOC(=O)CSc1c(-c2ccc(Cl)cc2)[nH]c2ccccc12	-22	-4	5	-20	4	3
COc1ccc(C(=O)c2ccccc2)c2c(O)ccc(C(=O)c3ccccc3)c12	49	5	7	.	57*	.
Cc1ccc(-c2n[nH]c(=S)n2/N=C/c2ccc(C)o2)cc1	-7	-4	16	3	-5	.
CCNC(=O)C[C@@H]1CC[C@H]2[C@@H](COC[C@H](O)CN2C(=O)Nc2ccc3c(c2)OCO3)O1	.	.	.	4	.	-3
COC(=O)CSc1ncnc2scc(-c3ccccc3)c12	10	-24	35	-6	8	4
O=C1C(C=NCc2ccncc2)=C(O)c2ccccc21	-2	-6	-5	.	21	.
Cc1ccc(CNc2nc3ccccc3s2)s1	41	-42	2	.	80*	.
N=C1S/C(=C\c2cn[nH]c2-c2ccc(F)cc2)C(=O)N1c1ccccc1F	26	13	50*	-55	7	.
Cc1cccc(S(=O)(=O)N2C[C@@H](O)COC[C@@H]3O[C@H](CC(=O)Nc4ccccc4)CC[C@H]32)c1	.	.	.	14	.	9
CCN=C1NC(c2ccccc2)C(C(=O)OC)=C(C)N1Cc1ccc(C(F)(F)F)cc1 (stereo unspecified)	.	.	.	-15	.	9
C[C@H]1CN([C@@H](C)CO)C(=O)c2cc(C#CC3CC3)cnc2O[C@H]1CN(C)C(=O)c1ccncc1	.	.	.	-11	.	-2
CCN1C(=O)CCN(C2CCCC2)c2nc(Nc3ccc(C(=O)NC4CCN(C)CC4)cc3OC)ncc21	-15	-16	-156	-1	8	62*
SMILES	TROY signal inh	KKLEB cytotox	CF NFkB block	LGR2 antag	TWEAK Fn14 block	EWS-Fli block
COc1cccc(C(=O)Nc2ccc3c(c2)C(=O)N(C)C[C@@H](OC)[C@@H](C)CN(C)[C@H](C)CO3)c1	.	.	.	-6	.	12
CC(C)NC(=O)Nc1ccc2c(c1)CC(=O)N([C@H](C)CO)C[C@H](C)[C@@H](CN(C)Cc1ccc(-c3ccccc3)cc1)O2	.	.	.	8	.	10
OCCCNc1ncnc2c1cnn2-c1ccc(Cl)cc1	15	-11	-3	7	68*	27
C=C(C(=O)c1ccccc1)C(c1ccccc1)C(C)C(=O)c1ccccc1 (stereo unspecified)	-14	-13	0	25	51*	.
N#CC(c1ccc(Cl)cc1)c1ccc2c(C(F)(F)F)cc(C(F)(F)F)nc2n1 (stereo unspecified)	79*	-74*	67*	.	65*	.
COc1ccc(/C=C2\CCc3ccccc3C2=O)cc1O	31	-25	23	?	74*	-7
O=C(N/N=C/c1cn(-c2ccccc2)nc1-c1cccs1)c1ccc(Cl)cc1	-11	0	-6	-22	55*	.
COCC(=O)N1CCCC(CNS(=O)(=O)c2ccc(OC)cc2)C1 (stereo unspecified)	71*	2	-23	33	-9	11
CCCN1[C@@H]2c3ccc(C4=CCCCC4)c(=O)n3C[C@@H]2[C@@H](CO)[C@@H]1C(=O)NC1Cc2ccccc2C1	.	.	.	-3	.	4
CN1C(=O)c2cc(NC(=O)Nc3ccc(F)cc3)ccc2OC[C@H]2O[C@H](CC(=O)NC3CCC3)CC[C@H]21	.	.	.	-6	.	21
C[C@@H]1CCCCO[C@@H](CN(C)C(=O)Nc2ccccc2)[C@@H](C)CN([C@H](C)CO)C(=O)c2cc(NC(=O)Nc3ccccc3)ccc2O1	.	.	.	-17	.	.
Cc1ccc2c(COC(=O)c3ccccc3F)cc(=O)oc2c1	24	-3	-8	-90	63*	-64
COCC#Cc1cnc2c(c1)C(=O)N([C@@H](C)CO)C[C@H](C)[C@H](CN(C)C(=O)C1CCCCC1)O2	.	.	.	-6	.	-16
O=S(=O)(NN=Cc1ccc(O)cc1O)c1cc(Cl)c(Cl)cc1Cl	-50	12	-25	-72	-17	2
CCOC(=O)C1CCN(C(=O)COc2cc(C)c(Br)cc2C)CC1	.	2	8	.	91*	.
CCOC(=O)c1csc(Nc2nc3ccc(F)cc3s2)n1	-23	5	-30	.	105*	.
CCCOc1ccc(-c2cc3onc(-c4ccccc4)c3c(=O)n2C)cc1	81*	-41	-4	-1	89*	62*
COC(=O)c1cn[nH]c1NC(=S)Nc1ccccc1C	-30	-20	8	.	-12	-38
COCC(=O)N1C[C@H](C)[C@H](OC)CN(C)C(=O)c2cc(NC(=O)c3ccccc3)ccc2OC[C@H]1C	.	.	.	-11	.	-4
CC(C)COc1ccc(-c2nnc(-c3ccco3)o2)cc1	-12	1	-20	.	57*	.
Cc1sc2ncnc(N3CCC(C(=O)N(C)CC(=O)Nc4ccccc4Cl)CC3)c2c1C	25	-3	46	12	32	.
O=C(CSc1ccc(Cl)cc1)NC1CCCc2ccccc21 (stereo unspecified)	74*	-2	-5	-13	-5	6

Screens: PubChem, several laboratories
